# Measurements published in PubChem BioAssay AID743366 (National Center for Advancing Translational Sciences (NCATS), 2014).
# Non-standard residues stand in square brackets, D forms with d. Residues, ends and D or L forms follow the SMILES beside them. Orn = NCCC[C@H](N)C(=O)O
# Test: qHTS profiling of inhibitors of Plasmodium falciparum (HB3) proliferation (acoustic dispense)
# Conditions: P. falciparum HB3 in erythrocytes, SYBR Green, 72 h; at 49.8 µM (top of the series) unless noted
# Description: Plasmodium falciparum is a virulent malarial parasite that kills 1-2 million people worldwide each year. Transmitted by mosquitoes, the sporozoite form of the parasite enters the blood stream to infect hepatocytes, where they become merozoites that infect red blood cells (erythrocytes). Within erythrocytes, merozoites begin a […] cycle of growth and division, after which the parasite is released to infect new red blood cells. Gametocytes, which form within erythrocytes as well, circulate in the bloodstream and are ingested by the mosquito, thereby completing the life cycle. To profile malarial isolates for differential chemical responses and to identify inhibitors of malarial growth, an assay that measures P. falciparum growth and replication within erythrocytes was employed. This assay uses a DNA binding fluorescent dye (SYBR Green) to detect parasite DNA following cell lysis. Because mature erythrocytes lack DNA, only Plasmodium-derived DNA is detected.
# The SYBR Green viability assay was adapted from a method described previously (Plouffe et al., 2008). For screening 3 ul culture medium was dispensed into 1536 well black clear bottom plates (Aurora Biotechnologies) using a Multidrop Combi (Thermo Fisher Scientific Inc.), 23 nL of compounds in DMSO were added by an acoustic dispenser (EDC Biosystems), and 5 ul of erythrocytes infected with P. falciparum (0.3% parasitemia, 2.5% hematocrit final concentration) were added. The plates were incubated at 37 C in a humidified incubator in 5% CO2 for 72 h, and 2 ul lysis buffer (20 mM Tris HCl, 10 mM EDTA, 0.16% saponin, 1.6% triton X, 10X SYBR Green I supplied as 10,000X […] by Invitrogen) was added to each well. The plates were mixed for 25 sec with gentle shaking and incubated overnight at room temperature in the dark. The following morning, fluorescence intensity at 485(14) nm excitation and 535(25) nm emission wavelengths was measured on an EnVision (Perkin Elmer) plate reader. Plate reads were normalized relative to the control inhibitor (0.29 uM artemisinin) and vehicle (DMSO) wells present on each plate and then corrected by an algorithm using vehicle-only control plates at the beginning and end of the compound plate stack.
row,SMILES,"activity (normalised, proliferation)"
1,COc1ncc(-c2ccc3nccc(-c4ccnnc4)c3c2)cc1NS(=O)(=O)c1ccc(F)cc1F,-1.51%
2,CC[C@@]1([C@@H]2O[C@@H]([C@H]3O[C@@](O)(CO)[C@H](C)C[C@H]3C)C[C@H]2C)CC[C@H]([C@]2(C)CC[C@]3(C[C@H](O)[C@@H](C)[C@@H]([C@@H](C)[C@@H](OC)[C@H](C)C(=O)O)O3)O2)O1,1.41% [at 23.2 µM]
3,CC(C)n1nc(-c2ccc3oc(N)nc3c2)c2c(N)ncnc21,-0.709%
4,CC(=NNC(=S)N1CCC1)c1ccccn1,-0.583%
5,C=CCNC1=C2C[C@@H](C)C[C@H](OC)[C@@H](O)[C@@H](C)C=C(C)[C@H](OC(N)=O)[C@@H](OC)C=CC=C(C)C(=O)NC(=CC1=O)C2=O,-2.45%
6,CSc1cccc(Nc2ncc3cc(-c4c(Cl)cccc4Cl)c(=O)n(C)c3n2)c1,3%
7,Cc1nc2cnc3ccc(C#Cc4cccnc4)cc3c2n1-c1ccc(C(C)(C)C#N)cc1,1.13%
8,Cn1c(=O)c(-c2c(Cl)cccc2Cl)cc2cnc(Nc3cccc(C(=O)O)c3)nc21,16.3%
9,CO[C@@H]1C(N(C)C(=O)c2ccccc2)C[C@H]2O[C@]1(C)n1c3ccccc3c3c4c(c5c6ccccc6n2c5c31)C(=O)NC4=O (stereo not given in full),17.3%
10,CCn1nnc2c(N3CCOCC3)nc(-c3ccc(NC(=O)Nc4ccc(C(=O)N5CCN(C)CC5)cc4)cc3)nc21,4.68%
11,Cc1nc2c(C#N)cccc2n1-c1ccc(C(=O)NC2CC2)s1,1.48%
12,C1CCC(C(CC2CCCCN2)C2CCCCC2)CC1 (stereo not given),-0.0393%
13,CCc1nc(N)nc(N)c1-c1ccc(Cl)cc1,0.0675%
14,C=CCNc1c(O)cc2c(O)c1C[C@@H](C)C[C@H](OC)[C@@H](O)[C@@H](C)C=C(C)[C@H](OC(N)=O)[C@@H](OC)C=CC=C(C)C(=O)N2,-1.74%
15,CC[C@]1(O)C[C@H]2CN(CCC3=c4ccccc4=N[C]3[C@@](C(=O)OC)(c3cc4c(cc3OC)N(C)[C@H]3[C@@](O)(C(N)=O)[C@H](O)[C@]5(CC)C=CCN6CC[C@]43[C@@H]65)C2)C1,2.35%
16,CCOC(=O)[C@H](CCc1ccccc1)N[C@H]1CS[C@H](c2cccs2)CN(CC(=O)O)C1=O,67.9%
17,NC1CCC(Nc2nc(Nc3ccc(C(=O)N4CCCCC4)cc3)c3ncn(-c4cccc(F)c4)c3n2)CC1 (stereo not given),-0.546%
18,COC(=O)[C@]12CCC(C)(C)C[C@@H]1[C@@H]1C(=O)C=C3[C@@]4(C)C=C(C#N)C(=O)C(C)(C)[C@@H]4CC[C@@]3(C)[C@]1(C)CC2,41.4%
19,COc1cc(NC(C)CCCN)c2ncccc2c1 (stereo not given),0.241%
20,CCC(C=C[C@@H]1OC(=O)C=C[C@H]1C)=C[C@H](C)CC=CC(C)=C[C@@H](C)C(=O)[C@@H](C)[C@H](O)[C@@H](C)CC(C)=CC(=O)O,105% [at 1.88 µM]

row,SMILES,"activity (normalised, proliferation)"
1,C[C@H](Cn1cnc2c(N)ncnc21)OCP(=O)(O)O,92.2%
2,O=C1c2ccccc2-[n+]2ccc3c([nH]c4ccccc43)c21,4.27%
3,CC(C=CC(=O)NO)=C[C@@H](C)C(=O)c1ccc(N(C)C)cc1,-0.304%
4,CC(C)N=C(N)N=C(N)Nc1ccc(Cl)cc1,-0.113%
5,CN(C)c1ccc(C(=C2C=CC(=[N+](C)C)C=C2)c2ccc(N(C)C)cc2)cc1,108%
6,CCN[C@H]1C[C@H](C)S(=O)(=O)c2sc(S(N)(=O)=O)cc21,37.3%
7,C[C@@H]1CCC2[C@@H](C)[C@@H](O)O[C@@H]3O[C@@]4(C)CC[C@@H]1[C@@]23OO4 (stereo not given in full),-0.43%
8,CN[C@@H](C)C(=O)N[C@H]1CCCC[C@H]2CC[C@@H](C(=O)N[C@@H](c3ccccc3)c3cn(CCCCc4ccc(CCCCn5cc([C@@H](NC(=O)[C@@H]6CC[C@@H]7CCCC[C@H](NC(=O)[C@H](C)NC)C(=O)N76)c6ccccc6)nn5)cc4)nn3)N2C1=O,0.411%
9,CCc1cc(Nc2nccc(-c3c(-c4ccc(OC)c(C(=O)Nc5c(F)cccc5F)c4)nc4ccccn34)n2)c(OC)cc1N1CCC(N2CCN(S(C)(=O)=O)CC2)CC1,0.0178%
10,CC(C)C[C@@H]1NC(=O)[C@H](CCCN)NC(=O)[C@H](C(C)C)NC(=O)[C@@H]2CCCN2C(=O)[C@@H](Cc2ccccc2)NC(=O)[C@H](CC(C)C)NC(=O)[C@H](CCCN)NC(=O)[C@H](C(C)C)NC(=O)[C@@H]2CCCN2C(=O)[C@@H](Cc2ccccc2)NC1=O (cyclo(V[Orn]L[dF]PV[Orn]L[dF]P)),3.19%
11,O=C1C(=O)c2ccccc2C(O)=C1C1CCC(c2ccc(Cl)cc2)CC1 (stereo not given),3.49%
12,CC(C)[C@H](C(=O)Nc1ccc(C(=O)NO)cc1)c1ccccc1,-0.656%
13,COc1ccc(-c2nc(N3CCOCC3)c3sc(CN(C)c4ncc(C(=O)NO)cn4)cc3n2)cn1,-1.14%
14,O=C(Nc1cn[nH]c1-c1nc2ccc(CN3CCOCC3)cc2[nH]1)NC1CC1,1.76%
15,CCCCN(CCCC)CCC(O)c1cc2c(Cl)cc(Cl)cc2c2cc(C(F)(F)F)ccc12 (stereo not given),-0.0223% [at 23.2 µM]
16,NC(=NCCCCCCN=C(N)N=C(N)Nc1ccc(Cl)cc1)N=C(N)Nc1ccc(Cl)cc1,8.37%
17,O[C@H](c1cc(C(F)(F)F)nc2c(C(F)(F)F)cccc12)[C@H]1CCCCN1,3.25% [at 23.2 µM]
18,Cn1cnc(=N)c2[nH]cnc21,1.41%
19,O=C1c2c(O)ccc(O)c2C(=O)c2c(NCCNCCO)ccc(NCCNCCO)c21,-5.84%
20,CC(C)C[C@H](NC(=O)[C@H](CCc1ccccc1)NC(=O)CN1CCOCC1)C(=O)N[C@@H](Cc1ccccc1)C(=O)N[C@@H](CC(C)C)C(=O)[C@@]1(C)CO1,0.732%
